Reference: PubChem BioAssay AID1159580 (chemical genetic matrix, 2015)
Screen size: about 5,500 compounds; about 2,000 (36%) were called active. Inconclusive results (about 18%) are left out. This is one part of the list. Values without a mark were called inactive. Cut-off read from the data, not from the text of the source: active = normalized growth mostly below about 0.91 (no sharp cut-off); inconclusive = no clear call, values can overlap the other calls; inactive = mostly above about 0.92.

Assay: chemical genetic growth profiling, strain panel (AID 1159580);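 note: tested at 20 µM; growth read once vehicle control cultures reached saturation at 30 °C; 1 = growth at the plate median or of vehicle wells; lower values mean less growth of the strain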
Conditions: growth OD

N=C(N)c1ccc(OCCCCCOc2ccc(C(=N)N)cc2)cc1
normalized growth (S. cerevisiae deletion strains, locus YJR043C, strain POL32, stronger effect = lower value): 0.909
normalized growth (S. cerevisiae deletion strains, locus YJR075W, strain HOC1, stronger effect = lower value): 0.918
normalized growth (S. cerevisiae deletion strains, locus YKL009W, strain mrt4, stronger effect = lower value): 0.942
normalized growth (S. cerevisiae deletion strains, locus YKL068W, stronger effect = lower value): 0.92 (active)
normalized growth (S. cerevisiae deletion strains, locus YKL085W, strain MDH1 (second series), stronger effect = lower value): 0.936
normalized growth (S. cerevisiae deletion strains, locus YKL085W, strain MDH1, stronger effect = lower value): 0.936
normalized growth (S. cerevisiae deletion strains, locus YKL160W, strain elf1, stronger effect = lower value): 0.948
normalized growth (S. cerevisiae deletion strains, locus YKL190W, strain CNB1, stronger effect = lower value): 0.959
normalized growth (S. cerevisiae deletion strains, locus YKR001C, strain vps1, stronger effect = lower value): 0.952
normalized growth (S. cerevisiae deletion strains, locus YKR026C, strain gcn3, stronger effect = lower value): 0.967
normalized growth (S. cerevisiae deletion strains, locus YKR091W, strain srl3, stronger effect = lower value): 0.961
normalized growth (S. cerevisiae deletion strains, locus YLL001W, strain dnm1, stronger effect = lower value): 0.916
normalized growth (S. cerevisiae deletion strains, locus YLL026W, stronger effect = lower value): 0.97
normalized growth (S. cerevisiae deletion strains, locus YLL041C, strain sdh2, stronger effect = lower value): 0.974
normalized growth (S. cerevisiae deletion strains, locus YLR027C, strain aat2, stronger effect = lower value): 0.951
normalized growth (S. cerevisiae deletion strains, locus YLR039C, strain RIC1, stronger effect = lower value): 1.09
normalized growth (S. cerevisiae deletion strains, locus YLR058C, strain SHM2, stronger effect = lower value): 0.977
normalized growth (S. cerevisiae deletion strains, locus YLR102C, strain apc9, stronger effect = lower value): 0.939
normalized growth (S. cerevisiae deletion strains, locus YLR221C, strain rsa3, stronger effect = lower value): 0.958
normalized growth (S. cerevisiae deletion strains, locus YLR258W, strain gsy2, stronger effect = lower value): 0.963
normalized growth (S. cerevisiae deletion strains, locus YLR262C, strain YPT6 (second series), stronger effect = lower value): 0.988
normalized growth (S. cerevisiae deletion strains, locus YLR262C, strain YPT6, stronger effect = lower value): 1.11
normalized growth (S. cerevisiae deletion strains, locus YLR268W, strain sec22, stronger effect = lower value): 0.887
normalized growth (S. cerevisiae deletion strains, locus YLR320W, strain mms22, stronger effect = lower value): 0.89
normalized growth (S. cerevisiae deletion strains, locus YLR330W, strain CHS5, stronger effect = lower value): 0.999
normalized growth (S. cerevisiae deletion strains, locus YLR342W, strain FKS1 (second series), stronger effect = lower value): 0.89
normalized growth (S. cerevisiae deletion strains, locus YLR342W, strain FKS1, stronger effect = lower value): 0.958
normalized growth (S. cerevisiae deletion strains, locus YLR357W, strain rsc2, stronger effect = lower value): 0.979
normalized growth (S. cerevisiae deletion strains, locus YLR370C, strain arc18, stronger effect = lower value): 0.954
normalized growth (S. cerevisiae deletion strains, locus YLR371W, strain rom2, stronger effect = lower value): 0.929
normalized growth (S. cerevisiae deletion strains, locus YLR384C, strain iki3, stronger effect = lower value): 0.944
normalized growth (S. cerevisiae deletion strains, locus YLR418C, strain cdc73, stronger effect = lower value): 0.789 (active)
normalized growth (S. cerevisiae deletion strains, locus YML016C, strain PPZ1, stronger effect = lower value): 0.991
normalized growth (S. cerevisiae deletion strains, locus YML032C, strain rad52, stronger effect = lower value): 0.828 (active)
normalized growth (S. cerevisiae deletion strains, locus YML120C, strain ndi1, stronger effect = lower value): 0.956
normalized growth (S. cerevisiae deletion strains, locus YML124C, strain tub3, stronger effect = lower value): 0.943
normalized growth (S. cerevisiae deletion strains, locus YMR058W, strain fet3, stronger effect = lower value): 0.828 (active)
normalized growth (S. cerevisiae deletion strains, locus YMR078C, strain ctf18, stronger effect = lower value): 0.912
normalized growth (S. cerevisiae deletion strains, locus YMR125W, strain sto1, stronger effect = lower value): 0.949
normalized growth (S. cerevisiae deletion strains, locus YMR129W, stronger effect = lower value): 0.974
normalized growth (S. cerevisiae deletion strains, locus YMR205C, strain PFK2, stronger effect = lower value): 0.758 (active)
normalized growth (S. cerevisiae deletion strains, locus YMR223W, strain ubp8, stronger effect = lower value): 0.868 (active)
normalized growth (S. cerevisiae deletion strains, locus YMR231W, strain pep5, stronger effect = lower value): 0.965
normalized growth (S. cerevisiae deletion strains, locus YMR263W, strain SAP30, stronger effect = lower value): 0.93
normalized growth (S. cerevisiae deletion strains, locus YMR307W, strain GAS1, stronger effect = lower value): 0.554 (active)
normalized growth (S. cerevisiae deletion strains, locus YNL067W, strain RPL9B, stronger effect = lower value): 0.93
normalized growth (S. cerevisiae deletion strains, locus YNL071W, strain lat1, stronger effect = lower value): 0.957
normalized growth (S. cerevisiae deletion strains, locus YNL128W, strain TEP1, stronger effect = lower value): 0.926
normalized growth (S. cerevisiae deletion strains, locus YNL153C, strain GIM3, stronger effect = lower value): 0.958
normalized growth (S. cerevisiae deletion strains, locus YNL209W, strain ssb2, stronger effect = lower value): 0.948
normalized growth (S. cerevisiae deletion strains, locus YNL233W, strain BNI4, stronger effect = lower value): 0.927
normalized growth (S. cerevisiae deletion strains, locus YNL248C, strain rpa49, stronger effect = lower value): 0.955
normalized growth (S. cerevisiae deletion strains, locus YNL250W, strain rad50, stronger effect = lower value): 0.894 (active)
normalized growth (S. cerevisiae deletion strains, locus YNL271C, strain bni1, stronger effect = lower value): 0.929
normalized growth (S. cerevisiae deletion strains, locus YNL298W, strain CLA4, stronger effect = lower value): 0.931
normalized growth (S. cerevisiae deletion strains, locus YNL307C, strain MCK1, stronger effect = lower value): 0.811 (active)
normalized growth (S. cerevisiae deletion strains, locus YNL322C, strain KRE1 (second series), stronger effect = lower value): 0.918
normalized growth (S. cerevisiae deletion strains, locus YNL322C, strain KRE1, stronger effect = lower value): 0.972
normalized growth (S. cerevisiae deletion strains, locus YNR049C, strain mso1, stronger effect = lower value): 0.941
normalized growth (S. cerevisiae deletion strains, locus YNR052C, strain pop2, stronger effect = lower value): 0.823 (active)
normalized growth (S. cerevisiae deletion strains, locus YOL006C, strain TOP1, stronger effect = lower value): 1.11
normalized growth (S. cerevisiae deletion strains, locus YOL012C, strain htz1): 0.566
normalized growth (S. cerevisiae deletion strains, locus YOL147C, strain pex11, stronger effect = lower value): 0.939
normalized growth (S. cerevisiae deletion strains, locus YOR001W, strain rrp6, stronger effect = lower value): 0.94
normalized growth (S. cerevisiae deletion strains, locus YOR061W, strain CKA2, stronger effect = lower value): 0.964
normalized growth (S. cerevisiae deletion strains, locus YOR069W, strain VPS5, stronger effect = lower value): 0.964
normalized growth (S. cerevisiae deletion strains, locus YOR070C, strain gyp1, stronger effect = lower value): 0.97
normalized growth (S. cerevisiae deletion strains, locus YOR080W, strain dia2, stronger effect = lower value): 0.936
normalized growth (S. cerevisiae deletion strains, locus YOR083W, strain WHI5, stronger effect = lower value): 0.927
normalized growth (S. cerevisiae deletion strains, locus YOR106W, strain vam3, stronger effect = lower value): 0.997
normalized growth (S. cerevisiae deletion strains, locus YOR136W, strain idh2, stronger effect = lower value): 0.95
normalized growth (S. cerevisiae deletion strains, locus YOR144C, strain elg1, stronger effect = lower value): 0.921 (active)
normalized growth (S. cerevisiae deletion strains, locus YOR184W, strain ser1, stronger effect = lower value): 0.832 (active)
normalized growth (S. cerevisiae deletion strains, locus YOR265W, strain rbl2, stronger effect = lower value): 0.962
normalized growth (S. cerevisiae deletion strains, locus YOR270C, strain vph1, stronger effect = lower value): 1.17
normalized growth (S. cerevisiae deletion strains, locus YOR290C, strain snf2, stronger effect = lower value): 0.946
normalized growth (S. cerevisiae deletion strains, locus YOR316C, strain cot1, stronger effect = lower value): 0.943
normalized growth (S. cerevisiae deletion strains, locus YPL051W, strain arl3, stronger effect = lower value): 0.98
normalized growth (S. cerevisiae deletion strains, locus YPL055C, strain LGE1, stronger effect = lower value): 0.943
normalized growth (S. cerevisiae deletion strains, locus YPL078C, strain atp4, stronger effect = lower value): 1.03
normalized growth (S. cerevisiae deletion strains, locus YPL106C, strain sse1, stronger effect = lower value): 0.948
normalized growth (S. cerevisiae deletion strains, locus YPL240C, strain hsp82, stronger effect = lower value): 0.989
normalized growth (S. cerevisiae deletion strains, locus YPL241C, strain CIN2, stronger effect = lower value): 0.973
normalized growth (S. cerevisiae deletion strains, locus YPR119W, strain clb2, stronger effect = lower value): 0.934
normalized growth (S. cerevisiae deletion strains, locus YPR141C, strain kar3, stronger effect = lower value): 0.905 (active)
normalized growth (S. cerevisiae deletion strains, locus YPR163C, strain tif3, stronger effect = lower value): 0.901 (active)
normalized growth (S. cerevisiae deletion strains, locus YPR167C, strain met16, stronger effect = lower value): 0.944
normalized growth (S. cerevisiae deletion strains, strain wtn01, stronger effect = lower value): 0.891 (active)
normalized growth (S. cerevisiae strains, strain wild type, stronger effect = lower value): 0.94
